Assay outcomes from PubChem BioAssay.
HP1b chromo inh – blocks HP1-beta chromodomain binding to methylated histone tails; AID 540317; P83916; hit rate 0.56% among 390,000; AlphaScreen HP1-beta / biotin-H3K9me3 peptide binding; Potency, µM (titrated, usually from 114 µM), for the others: at the highest dose activity change, negative = inhibition, usual class: inhibitors; note: nearly all actives have a fitted effect of over 70% in size
Target sequence (P83916 whole entry, looked up): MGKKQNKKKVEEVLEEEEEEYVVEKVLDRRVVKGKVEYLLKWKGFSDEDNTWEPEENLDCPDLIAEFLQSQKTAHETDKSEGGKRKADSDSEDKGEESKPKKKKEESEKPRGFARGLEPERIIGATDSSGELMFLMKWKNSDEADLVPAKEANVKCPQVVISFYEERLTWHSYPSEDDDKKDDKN
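AlphaScreen: HP1-beta (50 nM) preformed 30 min with biotin-H3(1-18)K9me3 peptide (50 nM) in PBS pH 7.4, 0.01% Tween-20. Compound added for 30 min at RT, then streptavidin donor/nickel chelate acceptor beads (10 ug/mL) for 30 min.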
G9a block – inhibitors of human histone lysine methyltransferase G9a | Q96KQ7 | G9a H3K9 monomethylation, AlphaScreen, 2 h | Potency, µM (doses to about 102 µM), for inactives: at the top dose activity, negative = inhibition, usual class: inhibitors | hit rate 8.8% among 350,000; note: % is set by controls: 0 for no effect and ±100 for the full control effect; nearly all actives have a fitted effect of over 75% in size
Target sequence (Q96KQ7 913-1193 limits assumed): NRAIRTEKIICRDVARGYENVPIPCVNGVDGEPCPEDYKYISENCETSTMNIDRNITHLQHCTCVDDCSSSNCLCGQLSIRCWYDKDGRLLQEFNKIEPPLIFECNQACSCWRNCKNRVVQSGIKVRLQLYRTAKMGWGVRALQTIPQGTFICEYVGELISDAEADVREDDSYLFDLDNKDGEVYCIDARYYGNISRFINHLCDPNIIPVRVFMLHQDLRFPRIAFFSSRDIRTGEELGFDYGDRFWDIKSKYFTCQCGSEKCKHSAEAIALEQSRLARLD
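AlphaScreen detection with an anti-monomethyl H3K9 antibody quantified product after a 2 h room-temperature reaction containing 500 nM biotinylated H3K9 peptide, 20 µM SAM and 20 nM enzyme, which had been preincubated 15 min with compound.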
BAZ2B block – inhibitors of human BAZ2B bromodomain | AlphaScreen BAZ2B-H3K14Ac peptide displacement | AID 504333 | Potency, µM (series often up to 114 µM), inactives show top-dose activity change, negative = inhibition, hits mostly inhibitors | hit rate 4.4% among 360,000; note: % is set by controls: 0 for no effect and ±100 for the full control effect; nearly all actives have a fitted effect of over 60% in size
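Inhibition is scored as reduced AlphaScreen emission. The BAZ2B/b-H3(5-23)K14Ac complex (50 nM each) in PBS pH 7.4, 0.01% Tween-20 meets compound (up to 110 uM) for 30 min at RT before bead addition.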
GLS inhibitor – glutaminase GLS (human) inhibition; O94925; GLS enzymatic activity, qHTS titration; Potency, µM (top dose mostly 45.5 µM), for the others: top-dose activity change, negative = inhibition, most hits filed as inhibitors; hit rate 0.21% among 410,000; AID 624170; note: % is set by controls: 0 for no effect and ±100 for the full control effect
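hKGA; 45 mM KH2PO4 pH 8.2 + 0.02% Tween-20; cpd via pin tool; 1 mM Gln soln; GluOx/HRP/Amplex Red; RT 30 min; fluor. t0 & final.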
JMJD2A Tudor inh – JMJD2A Tudor domain (human) inhibition. O75164. AlphaScreen JMJD2A-Tudor / H3K4me3 peptide binding. Potency, µM (series often up to 114 µM), inactives show at the top dose activity change, negative = inhibition, usual class: inhibitors. hit rate 4.4% among 390,000. AID 504339; note: % is set by controls: 0 for no effect and ±100 for the full control effect; nearly all actives have a fitted effect of over 50% in size
Starred values were filed as active, the others as inactive; ? = inconclusive; / = not tested or not shown; ! = not confirmed by another sample; [ ] = remark or other dose. Rows were chosen to be rich in hits. Some 10% of all compounds tested hit in one or more screens of this group. Calls come from the whole dose curve; as a rule, active = well fitted curve in the direction sought with a large enough effect; inconclusive = small, poorly fitted or top-dose-only effect, or another doubt; inactive = no such curve, though single readings can be large; an effect the other way counts as inactive or inconclusive. Potency is the fitted concentration of half-maximal effect.

SMILES	HP1b chromo inh	G9a block	BAZ2B block	GLS inhibitor	JMJD2A Tudor inh
CCOc1ccc(CCNC(=O)CCCn2nc(C)c3sc4ccccc4c3c2=O)cc1	-0.4%	-31.0%[59 µM]	-12.9%	-7.2%	-6.6%
O=C1CC(c2ccc3c(c2)OCO3)c2ccc(O)cc2O1 (stereo unspecified)	/	25.7%	/	/	/
Cc1ccc(S(=O)(=O)NC(=O)N2CCN(Cc3c(F)cccc3Cl)CC2)cc1	13.0%	/	-3.4%	0.6%	-4.5%
Cc1cc(N2CCOCC2)nc2ccc(NC(=O)CCC(=O)N3CCC(C)CC3)cc12	40.6%	?	-15.3%	-0.9%	40.5%
CC1CCCC(C)N1c1nnc(N)s1 (stereo unspecified)	41.9%	17.8µM*	-15.6%	-1.8%	-10.0%
CCOC(=O)c1ccc2c(c1)nc(SCC(=O)c1cc3ccccc3o1)n2CC	31.6%	79.4µM*	-3.5%	2.4%	-19.1%
O=C(O)c1cccc(N2CCCC2=O)c1	12.8%	50.1µM*	-4.4%	-1.5%	-11.0%
C=C1c2cccc(O)c2C(=O)C2C(=O)[C@]3(O)C(=O)C(C(N)=O)C(=O)[C@@H](N(C)C)[C@@H]3[C@@H](O)[C@H]12 (stereo partly specified)	?	/	/	8.91µM*	3.16µM*
CCOc1ccc(OCc2cccc(C(=O)Nc3ccc(CN4CCCCC4)cc3)c2)cc1	?	20µM*	?	6.9%	?
N#CCSc1nc2c(cc1C#N)CCCC2	42.3%	25.1µM*	7.8%	6.4%	9.0%
Cc1c(NC=C(C#N)C#N)c(=O)n(-c2ccccc2)n1C	45.1%	12.2%[0.501 µM]	1.6%	-7.4%	3.7%
COc1cc(OC)c2c(-c3ccccc3)cc(=O)oc2c1C(CCN1CCCC(C)C1)c1ccc2c(c1)OCO2 (stereo unspecified)	-36.3%	-26.5%[59 µM]	?	3.0%	39.8µM*
CCC(C)[C@H](NC(=O)N1CC(=O)Nc2ccccc21)C(=O)N[C@@H](C(=O)O)c1ccccc1 (stereo partly specified)	17.1%	79.4µM*	-11.6%	-0.9%	-24.4%
O=S(=O)(Nc1cccc2ccccc12)c1ccc2ccccc2c1	?	/	/	/	79.4µM*
O=C(N/N=C/c1cccnc1)c1ccc(NC(=O)c2cccc(Cl)c2)cc1	?	31.6µM*	-25.2%	5.0%	-30.3%
O=C(Nc1ccc2nc(-c3ccc4nc[nH]c4c3)[nH]c2c1)c1cccs1	?	22.4µM*	-28.1%	-0.5%	-35.1%[57.1 µM]
COc1ccc(NC(=O)c2cc(-c3cccs3)on2)cc1	-10.2%	15.4%	-1.3%	-7.5%	-6.8%
CS(=O)(=O)NCC(c1ccco1)N1CCN(c2ccc(F)cc2)CC1 (stereo unspecified)	33.6%	44.7µM*!	-17.9%	6.4%	-4.5%
CCN1CCN(c2ccc(S(=O)(=O)N3CCOCC3)cc2NC(=O)CC(C)C)CC1	43.6%	0.5%[12.7 µM]	-23.0%	-3.1%	-9.8%
O=C(O)c1cc2c(ccc3ccccc32)oc1=O	/	?	-2.4%	/	/
CC1CCC(NCC(=O)Nc2cccc(S(N)(=O)=O)c2)CC1 (stereo unspecified)	-31.0%	10µM*	79.4µM*	15.2%	22.4µM*
CCC(=O)Nc1ccc(N2CCN(C(=O)c3ccco3)CC2)c(Cl)c1	19.4%	-20.0%	-12.3%	-4.5%	-7.6%
CCN(CC)CCn1c(NCc2ccc3c(c2)OCO3)nc2ccccc21	29.5%	?	-3.7%	27.8%	-25.0%
Cc1cc(Nc2ccc(O)cc2)ccc1N	11.2µM*	-2.0%[0.501 µM]	6.31µM*	/	?
CCCCCCOc1ccc(N2C(=O)CC(NCc3ccc(S(N)(=O)=O)cc3)C2=O)cc1 (stereo unspecified)	34.9%	3.3%	-3.4%	8.4%	-3.7%
CCOc1[nH]n(-c2ccccc2)c(=O)c1C=Nc1ccccc1	-0.9%	20µM*	?	-7.9%	-23.6%
CNc1nc(C)nc(N/N=C/c2ccccc2)n1	32.5%	-3.0%	-16.5%	4.3%	-6.4%
Cc1ccc(O)c(N=CC2=C(O)c3ccccc3C2=O)c1	-32.9%	31.6µM*	39.8µM*	-1.9%	?
CCN(Cc1ccccc1)Cc1cc(OC)cc(OC)c1	63.1%	-13.4%[59 µM]	33.3%	6.5%	34.1%
